Measurements: PubChem BioAssay (NCI)
“And” between values parts separate entries of the source, which are not always exact repeats. Identical values can stand only once. This is part of a sample that, as a whole, favours compounds with a hit. Of some 83,000 tested, about 20% had one in any assay.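 Method: cells in 96-well plates; compound added at one concentration; 48 h incubation; percent growth measured; values under 10 scored active.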 The source made the active and inactive calls.

Assays:
Assay in all cases: NCI-60 one-dose screen, 48 h (100 = growth as untreated, 0 = no growth, -100 = all killed)
Settings in all cases: 10 µM unless noted
SK-MEL-2 melanoma = system: SK-MEL-2 melanoma
EKVX NSCLC = system: EKVX NSCLC
SN12C renal = system: SN12C renal
TK-10 renal = system: TK-10 renal
ACHN renal = system: ACHN renal
CAKI-1 renal = system: CAKI-1 renal
A498 renal = system: A498 renal
CCRF-CEM leukemia = system: CCRF-CEM leukemia
MOLT-4 leukemia = system: MOLT-4 leukemia
SR leukemia = system: SR leukemia
RPMI-8226 leukemia = system: RPMI-8226 leukemia
OVCAR-8 ovarian = system: OVCAR-8 ovarian
OVCAR-5 ovarian = system: OVCAR-5 ovarian
OVCAR-4 ovarian = system: OVCAR-4 ovarian
IGROV1 ovarian = system: IGROV1 ovarian
OVCAR-3 ovarian = system: OVCAR-3 ovarian
HS 578T breast = system: HS 578T breast
NCI/ADR-RES ovarian = system: NCI/ADR-RES ovarian
UO-31 renal = system: UO-31 renal
SK-OV-3 ovarian = system: SK-OV-3 ovarian

Measured: growth

Cn1cnc([N+](=O)[O-])c1Sc1ncnc2nc[nH]c12
inactive: SK-MEL-2 melanoma 57.7% and 74.8% | EKVX NSCLC 83.3% and 109% | SN12C renal 75.8% and 83.2% | TK-10 renal 52.8% and 44.3% | ACHN renal 84% and 121% | CAKI-1 renal 49.2% and 75.8% | A498 renal 87.7% and 103% | CCRF-CEM leukemia 48% and 42.6% | MOLT-4 leukemia 66.1% and 56.6% | SR leukemia 44.9% | RPMI-8226 leukemia 34.1% and 36.5% | OVCAR-8 ovarian 50% and 75.4% | OVCAR-5 ovarian 61.8% and 71.6% | OVCAR-4 ovarian 39.7% and 53.2% | IGROV1 ovarian 74.5% and 83.4% | OVCAR-3 ovarian 50.8% and 39.5% | HS 578T breast 79.6% and 69.1% | NCI/ADR-RES ovarian 67.2% and 57.4%

Clc1ccc(SSc2ccc(Cl)cc2)cc1
inactive: SK-MEL-2 melanoma 101% and 111% | EKVX NSCLC 103% and 68.6% | SN12C renal 97.5% and 42.4% | UO-31 renal 85% and 46.7% | ACHN renal 99.4% and 99.7% | CAKI-1 renal 95.8% and 94.5% | A498 renal 87.9% and 74.6% | MOLT-4 leukemia 98.6% | SR leukemia 104% | RPMI-8226 leukemia 102% and 58.2% | OVCAR-8 ovarian 97.6% and 86% | OVCAR-5 ovarian 93.9% and 119% | OVCAR-4 ovarian 103% and 84.9% | SK-OV-3 ovarian 106% and 125% | OVCAR-3 ovarian 101% and 110% | HS 578T breast 97.9% and 93.4% | NCI/ADR-RES ovarian 99.2% and 81.8%

COc1ccc(-c2cn[nH]c2-c2cc(OC)c(OC)c(OC)c2)cc1N
inactive: SK-MEL-2 melanoma 47.8% and 62.1% | EKVX NSCLC 47.5% and 44% | SN12C renal 36.3% and 28.5% | UO-31 renal 50.1% and 34.7% | ACHN renal 30.7% and 29.4% | CAKI-1 renal 25.1% and 22.9% | CCRF-CEM leukemia 22.1% and 21.2% | MOLT-4 leukemia 16.3% and 23.4% | SR leukemia 12% and 19.5% | RPMI-8226 leukemia 29.4% and 23.7% | OVCAR-8 ovarian 21.3% and 12.9% | OVCAR-5 ovarian 46% and 48.7% | OVCAR-4 ovarian 47.6% and 38.8% | SK-OV-3 ovarian 23% and 36.5% | IGROV1 ovarian 37.2% and 15.6% | HS 578T breast 39.5% and 40%
active: A498 renal -1.49% | OVCAR-3 ovarian -7.09% and -1.14% | NCI/ADR-RES ovarian -5.9% and 4.84%

COc1ccc2nc(Cl)cc(C)c2c1
inactive: SK-MEL-2 melanoma 99.6% | EKVX NSCLC 80.4% and 97.6% | SN12C renal 107% and 103% | UO-31 renal 84.9% and 107% | ACHN renal 105% and 118% | CAKI-1 renal 85.6% | A498 renal 86% and 83.4% | CCRF-CEM leukemia 100% and 88.9% | MOLT-4 leukemia 100% and 76.5% | SR leukemia 88.2% and 82.3% | RPMI-8226 leukemia 95.6% and 109% | OVCAR-8 ovarian 101% and 47.4% | OVCAR-5 ovarian 93.7% and 93.4% | OVCAR-4 ovarian 99.2% and 91.8% | SK-OV-3 ovarian 107% and 124% | OVCAR-3 ovarian 119% | HS 578T breast 113% | NCI/ADR-RES ovarian 98.9% and 102%
